Shown are actives, neighbours in structure and some others; about 19% of the full set was active somewhere.
TDP1 cell noCPT = qHTS for Inhibitors of human tyrosyl-DNA phosphodiesterase 1 (TDP1): qHTS in cells in absence of CPT; 420,000 tested, 15% active; AID 686978, 2013; Potency, µM (series often up to 46.2 µM), for the others: top-dose activity change, negative = growth inhibition, actives largely listed as inhibitors; DT40 Tdp1-/- hTDP1 cells, no CPT, ATP luminescence, 48 h; also: potency is read from the fitted curve at half-maximal effect; nearly all actives have a fitted effect of over 55% in size
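Stably hTDP1-transfected Tdp1-null chicken DT40 cells were treated with library compounds minus camptothecin and grown for at least 48 hr at 37 °C, after which cellular ATP was quantified by luminescence.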
HT1080 IDH1KD tx = toxicity to HT-1080 IDH1 knockdown cells (counter line); HT-1080 IDH1 knockdown viability, ATP luminescence, 48 h; Potency, µM (top dose mostly 46.1 µM), for inactives: at the top dose activity, negative = toxicity, most hits filed as cytotoxic; 360,000 tested, 2% active;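 also: potency is read from the fitted curve at half-maximal effect; 0% = DMSO wells and -100% = cell-free medium wells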
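Knockdown cells (IDH1KD HT-1080) received compounds 2 h after plating at 750 cells/well and were kept 48 h at 37 °C in 5% FBS RPMI. A CellTiter-Glo luminescence read gave % activity for curve fitting.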
HT1080NT lethal = kills 2HG-producing HT-1080-NT fibrosarcoma cells; Potency, µM (titrated, usually from 46.1 µM), for the others: at the top dose activity, negative = less viability, most hits filed as cytotoxic; HT-1080-NT fibrosarcoma viability, CellTiter-Glo ATP luminescence, 48 h; 360,000 tested, 1.6% active;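 also: NT is the 2HG producing partner of a matched IDH1 knockdown line; potency is read from the fitted curve at half-maximal effect; 0% = DMSO-treated cells and -100% = media-only wells without cells; nearly all actives have a fitted effect of over 55% in size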
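Luminescent CellTiter-Glo readout after 48 hours of compound exposure at 37 degrees C defined viability of HT-1080-NT cells. Activity was normalized to DMSO wells and cell-free media wells; concentration-response curves were fitted and assigned curve classes.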
IL-1B inflam inh = inhibitors of inflammasome signaling (IL-1 beta secretion). THP-1 LPS/ATP IL-1B secretion, AlphaLISA, 16 h; active compounds read low. activity change, % at 57.5 µM. 360,000 tested, 4.7% active. AID 743279; in the data active = activity change below about -50%; inconclusive = mostly about -30% to -49%
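THP-1 cells pretreated 1 hr with compounds (up to 57.5 uM final), then stimulated with LPS (250 ng/mL final) plus ATP (1.25 mM final); secreted IL-1B measured by AlphaLISA after 16 hr, decreased signal indicating inhibition.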
TDP1 cell CPT = DT40-hTDP1 cell growth loss with CPT | chicken DT40 Tdp1-/-;hTDP1 cells + 20 nM CPT, ATP luminescence, 48 h | Potency, µM (top dose mostly 46.2 µM), for inactives: at the top dose activity change, negative = growth inhibition, hits mostly inhibitors | 420,000 tested, 12% active | AID 686979; also: potency is read from the fitted curve at half-maximal effect; nearly all actives have a fitted effect of over 55% in size
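Chicken DT40 Tdp1-/- cells stably complemented with human TDP1 were seeded at 400 cells/well in medium containing 20 nM camptothecin, exposed to pin-transferred compounds, and grown at 37 °C for at least 48 hr. Viability was read as ATP luminescence.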
An asterisk follows results filed as active; ? = inconclusive; . = no result given; ! = not confirmed by another sample; [ ] = remark or other dose. Unless noted, calls follow the shape of the dose curve; as a rule, active = well fitted curve in the direction sought with a large enough effect; inconclusive = small, poorly fitted or top-dose-only effect, or another doubt; inactive = no such curve, though single readings can be large; an effect the other way counts as inactive or inconclusive. Unless noted, % is scaled to controls: 0 for no effect and ±100 for the full control effect.

SMILES	TDP1 cell noCPT	HT1080 IDH1KD tx	HT1080NT lethal	IL-1B inflam inh	TDP1 cell CPT
Cc1cc2ccccc2n1CCNC(=O)COc1ccccc1	?	-2%	-7%	-7	?
CC[n+]1c(/C=C/C=C/c2ccc(N(C)C)cc2)sc2ccccc21	0.052µM*	7.3µM*	5.8µM*	-97*	0.0092µM*
C[C@H]1[C@@H](OC(=O)CCC(=O)O)O[C@@H]2OC3(C)CC[C@H]4[C@H](C)CC[C@@H]1[C@@]24OO3	0.11µM*	.	.	.	0.12µM*
CCC(=O)OC1(Cc2ccc(CC)cc2)CC(C)N(C)CC1C (centres undefined)	-24%	-3%	-10%	-13	-23%
CC(C)CCn1c(=O)c(C(=O)NCc2ccc3c(c2)OCO3)c(O)c2ccccc21	?	10%	4%	79	?
CCN(CC)C(=O)c1ccc(NC(=O)c2cccc(S(=O)(=O)N3CCN(C)CC3)c2)cc1	-23%	-4%	-9%	16	-20%
CCC(CC)C(=O)NC1CCSC1=O (centres undefined)	14%	11%	13%	3	7%
CCCCOc1ccc(CCN)cc1Cl	2.1µM*	-6%	-15%	-69*	2.3µM*
COc1ccc(OC)c(C[C@H](C)N)c1	-27%[92.5 µM]	.	.	.	-30%[92.5 µM]
CCOc1cc2c(cc1OCC)-n1cccc1C(c1cccc(F)c1)NC2 (centres undefined)	?	-21%	-23%	?	21µM*
CC1=C(C/C(C)=C/c2ccccc2)/C(=C/CO)[C@@H]2OC(=O)O[C@]2(C)C12CC2	12µM*	3%	0%	4	8.2µM*
C=CC[C@]1(O)CC[C@H]2[C@@H]3CCC4=CC(=O)CCC4=C3C=C[C@@]21C	7.5µM*	.	.	.	13µM*
CCCCC1(CCCC)C(=O)NC(=Nc2cccc(C)c2)NC1=O	18µM*	18µM*	?	-56*	16µM*
C#CC1(O)CCC2C3CCC4=CC(=O)CCC4=C3C=CC21C (centres undefined)	15µM*	?	?	3	8.2µM*
O=[N+]([O-])c1ccc(S(=O)(=O)NN=C2CCCCC2)cc1	?	-7%	-8%	-18	-37%
CCOC(=O)[C@]12Cc3c(cc(OC)c(OC)c3OC)[C@H]1N(C(C)C)C(=O)c1ccccc12	15µM*	6.5µM*	?	-114*	23µM*
CCOP(=O)(OCC)C(NC(=O)C(C)C)C(Cl)(Cl)Cl (centres undefined)	-6%	13%	10%	3	-8%
CC(C)CCn1c(=O)c(C(=O)Nc2ccccc2S(N)(=O)=O)c(O)c2ccccc21	5.2µM*	?	-22%	2	4.6µM*
CCCCN1CC(=O)N2[C@H]3c4cc(C)ccc4OC[C@@H]3[C@H](c3ccccc3)[C@]2(C)C1=O	?	9%	3%	-5	?
CC(C)C(=O)Nc1ccc(C(=O)NCc2cccnc2)cc1	?	23µM*	?	18	?
ClCCN(CCCl)c1ccc(C=Cc2ccncn2)cc1	9.2µM*	-4%	-5%	?	6.5µM*
COC(=O)N1CCC2(CCN(CC(C)C)CC2)CC1	-11%	.	.	.	-7%
C[C@@H]1O[C@@H](O[C@H]2C[C@@H](O)[C@]3(CO)[C@H]4[C@H](O)C[C@]5(C)[C@@H](C6COC(=O)C6)CC[C@]5(O)[C@@H]4CC[C@]3(O)C2)[C@H](O)[C@H](O)[C@H]1O (some centres undefined)	?	0.82µM*	1.8µM*	0	-9%
CCCCC[C@H]1CCCCC[C@@H](O)C[C@H](O)[C@H](O)/C=C/C(=O)O1	?	-27%	-2%	0	?
c1ccc(CCN2CCCCC2)cc1	-2%	.	.	.	2%
CN(C)C/C=C(/c1ccc(Br)cc1)c1cccnc1	12µM*	-25%	-18%	-20	30µM*!
